High-throughput results from PubChem BioAssay.
GPR151 ag = activators of human GPR151, primary screen, cell-based, PathHunter beta-arrestin, luminescence; G-protein coupled receptor 151 (Homo sapiens), Q8TDV0; PathHunter beta-arrestin GPR151 cells; activation, % at 11.2 µM; 650,000 compounds, 1% hits; AID 1508602, 2020; in the data active = activation above about 4.9%;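 note: 0% = median of compound wells and 100% = cells with positive control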
Target sequence (Q8TDV0 whole entry, looked up): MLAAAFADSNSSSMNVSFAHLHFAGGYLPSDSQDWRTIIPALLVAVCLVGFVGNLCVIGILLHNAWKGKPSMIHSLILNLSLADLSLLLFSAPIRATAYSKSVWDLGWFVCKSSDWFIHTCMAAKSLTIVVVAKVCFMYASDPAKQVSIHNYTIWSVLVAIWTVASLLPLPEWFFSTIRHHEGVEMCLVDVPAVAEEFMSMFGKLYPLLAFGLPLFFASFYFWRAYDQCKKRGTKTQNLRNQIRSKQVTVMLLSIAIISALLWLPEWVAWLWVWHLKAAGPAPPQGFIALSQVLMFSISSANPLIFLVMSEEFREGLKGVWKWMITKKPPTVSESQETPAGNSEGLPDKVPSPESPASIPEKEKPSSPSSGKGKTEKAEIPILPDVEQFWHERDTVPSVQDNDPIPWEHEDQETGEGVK
MITF inh = MITF inhibitors, primary screen, biochemical, AlphaScreen, human. Microphthalmia-associated transcription factor (Homo sapiens), O75030. AlphaScreen MITF homodimerization, bead proximity signal. inhibition, % at 2.6 µM. 650,000 compounds, 0.91% hits; in the data active = inhibition above about 50%;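 note: 0% = vehicle wells with protein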
FBW7 act = FBW7 E3 ligase activators, primary screen, biochemical, AlphaScreen, human; AlphaScreen FBW7–phospho-cyclin E peptide binding, activator screen; normalized activity (activation), % at 26.1 µM; 650,000 compounds, 0.13% hits; AID 1259310, 2017; in the data active = normalized activity above about 1.9%;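 note: purified mutant Fbw7 with reduced substrate affinity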
TEAD-YAP block = TEAD-YAP interaction inhibition, primary screen, TEAD-YAP interaction inhibitor project, luminescence, HEK-TIYL cells | TEAD-Gal4/YAP UAS-luciferase luminescence | inhibition, % at 9.12 µM | 640,000 compounds, 1.4% hits; in the data active = inhibition above about 32%;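 note: 0% = median of test compound wells and 100% = reference inhibitor wells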
Starred values were filed as active, the others as inactive; ! = not confirmed by another sample. Sampled rows, rich in hits. Any-hit rate of the full collection: about 3.5%.

SMILES | GPR151 ag | MITF inh | FBW7 act | TEAD-YAP block
COc1ccc(NC(=O)CSc2nc3ccccc3c(=O)n2C2CCCCC2)c(OC)c1 | 2 | 13 | 0 | 8
CC(C)CC(OC(=O)CN1C(=O)COc2ccccc21)C(=O)NC1CCCCC1 (stereo unspecified) | 0 | 1 | 0 | 6
Cc1cc(C(=O)CO/N=C/c2ccco2)c(C)n1Cc1ccco1 | 4 | -5 | 0 | 53*
N#Cc1cnn(-c2ncnc3sc4c(c23)CCC4)c1N | -1 | 0 | 0 | 0
COc1ccc(C2C(C(C)=O)=C(C)N=c3s/c(=C/c4ccc(-c5ccc(Cl)c(Cl)c5)o4)c(=O)n32)cc1 (stereo unspecified) | -2 | -2 | 0 | -7
CCOc1ccc(CCNC(=O)c2cc([N+](=O)[O-])ccc2Cl)cc1OCC | 0 | 16 | 1 | 39*
O=C(O)CN1C(=O)CN(Cc2ccco2)C(=O)C1c1ccc(Cl)cc1 (stereo unspecified) | 0 | -18 | 1 | -2
O=C(NC(=O)c1cnn(C2CCS(=O)(=O)C2)c1)Nc1ccccc1 (stereo unspecified) | 1 | -5 | 0 | -31
CCc1ccccc1NC(=O)CSc1nc2nc(C)c(Cc3ccc(Cl)cc3)c(C)n2n1 | 1 | -3 | 0 | 17
Cc1ccn(C(=O)c2ccccc2[N+](=O)[O-])n1 | 0 | 9 | 0 | -5
CCOC(=O)CN(c1cc(C)cc(C)c1)S(=O)(=O)c1ccccc1 | 1 | 0 | 0 | -4
CCCCc1ccc(NC(=O)CSc2nc(=O)n(CCN3CCOCC3)c3c2CCCC3)cc1 | 0 | -8 | 0 | 5
COc1cc(NS(=O)(=O)c2ccc(OC)c(C)c2C)c(OC)cc1Cl | -1 | 5 | 0 | 54*
O=C(NCc1ccccc1Cl)c1cc(S(=O)(=O)N2CCCCC2)c[nH]1 | -1 | 10 | 0 | -6
Oc1ccc(Cl)cc1CNc1nc2ccccc2[nH]1 | 2 | -4 | 0 | -16
Cc1nn(C)c(C)c1-c1nc2c(NCCc3ccc(O)cc3)ncnc2n1C(C)C | 2 | 15 | 0 | -15
COc1cccc(-c2nn3c(C4COc5ccccc5O4)nnc3s2)c1 (stereo unspecified) | 2 | 5 | 0 | 61*
O=C(O)c1cccc(COc2ccccc2Br)c1 | -10 | -4 | 0 | 65*
O=C(CC(O)(C(F)(F)F)C(F)(F)F)Nc1cccc(C(F)(F)F)c1 | 2 | 56* | 1 | 84*
CCCNc1nc(N2CCOCC2)nc2c1ncn2-c1ccsc1 | -1 | 20 | -1 | 50*
CCOC(=O)CSc1nc2sc(C(=O)OCC)c(C)c2c(=O)n1Cc1ccc(C)cc1 | 1 | 17 | 0 | 4
Cc1cccc(C(=O)N2CCc3c(cnc(C)c3CNC(=O)CN3CCCC3)C2)c1 | -1 | 15 | 0 | -16
Cc1cc(NC(=O)CCN2C(=O)/C(=C\c3ccco3)SC2=S)no1 | 2 | 22 | 0 | 6
NCCOc1ccc(C(=O)Nc2ccc3[nH]ncc3c2)cn1 | 3 | 23 | 0 | 54*
c1ccc2c(c1)CCN(c1nc3ncnc(Nc4ccc(N5CCOCC5)cc4)c3[nH]1)C2 | -2 | -1 | 0 | 53*
SMILES | GPR151 ag | MITF inh | FBW7 act | TEAD-YAP block
COc1cc(Br)cc(/C=N/NC(=O)c2ccccc2)c1O | -1 | 9 | 0 | 71*
COc1cc(=O)n2c(c1C(=O)N1CCCC1)CCN(CCC(C)c1ccccc1)CC2 (stereo unspecified) | 0 | 8 | 0 | -4
COc1ccccc1-n1c(=O)[nH]c2c(C(N)=O)nc(-c3cccc(O)c3)nc21 | -2 | 18 | 0 | 34*
COc1ccc(/C=C2\SC(=O)N(CCC(=O)O)C2=O)c(OC)c1 | 0 | 10 | 0 | 64*
COc1cc(C2Nc3ccccc3NC3=C2C(=O)CC(c2ccccc2Cl)C3)ccc1O (stereo unspecified) | -1 | 5 | 0 | 51*
C[n+]1c2cc(N)ccc2cc2ccc(N)cc21 | 0 | 52*! | 0 | -1
NC(=O)c1ccccc1Nc1nc(Nc2ccc(N3CCOCC3)c(Cl)c2)ncc1Cl | 1 | -10 | 0 | 22
CC1CCCCN1CCNC(=O)CCn1nc(-c2ccc(Cl)cc2)ccc1=O (stereo unspecified) | -1 | 1 | 0 | 2
Cc1nnc(NS(=O)(=O)c2ccc(Cl)cc2)s1 | -1 | 7 | 0 | -4
C[n+]1c2cc(N)ccc2cc2ccc(N)cc21 (tested in a mixture with another compound) | -3 | 57* | 0 | -14
O=C(/C=C/c1ccco1)NC(=S)Nc1ccc(NC(=O)c2ccco2)cc1 | -2 | 27 | 0 | 69*
O=C(NC(=S)N1CCOCC1)c1cc(-c2ccco2)nc2ccccc12 | 3 | -4 | 0 | 3
CC1(Cc2cccc(C#N)c2)C(=O)Nc2ccc(-c3cccnc3)cc21 (stereo unspecified) | 1 | 25 | 0 | 45*
O=S(=O)(c1ccc2c(c1)OCCO2)N1CCCC(N2CCOCC2)C1 (stereo unspecified) | 1 | 2 | 0 | -8
OC(CN1CCCCCC1)Cn1c2ccc(Br)cc2c2cc(Br)ccc21 (stereo unspecified) | 2 | -5 | 0 | 4
Cc1cnc(Nc2ccc3ncccc3c2)nc1NCc1cccc(C(F)(F)F)c1 | 5 | 7 | 0 | 53*
CSc1ccccc1C(=O)Nc1nc2nc(C)cc(C)c2s1 | 0 | 3 | 8.8* | -12
CNC(=O)/C(C#N)=C/c1c(Oc2cc(C)ccc2C(C)C)nc2ccccn2c1=O | -6 | 8 | 0 | 34*
O=C1C=CC2=C3c4cc(O)c(O)cc4CC3(O)COC2=C1O (stereo unspecified) | -1 | 92* | 0 | -16
COc1ccc(CN2CCN(c3ccccc3)CC2)c(OC)c1OC | 0 | 27 | 0 | -7
CCC(C)NC(=O)C1=C(C)C(=O)OC12CCCCCC2 (stereo unspecified) | -1 | 15 | 0 | 8
Cc1c(Cl)cccc1NC(=O)CCC(=O)NNC(=S)Nc1ccc(F)cc1 | 2 | 4 | 0 | -3
CC(C)[C@H](Cn1nnc2ccccc21)NC(=O)CCn1cnc2ccccc2c1=O | -1 | 0 | 0 | 1
COC(=O)c1cccc(NC(=O)COc2cc(C)ccc2C(C)(C)C)c1 | 0 | 14 | 0 | 2
C=CCc1cccc(/C=N/NC(=O)c2ccc(OC)cc2)c1O | 0 | 11 | 1 | 50*
SMILES | GPR151 ag | MITF inh | FBW7 act | TEAD-YAP block
COc1cc(NC(=O)c2ccc3nc(-c4c(C)nn(C)c4C)sc3c2)cc(OC)c1OC | -1 | 3 | 0 | 35*
O=C(Nc1c(Cl)cc([N+](=O)[O-])cc1Cl)c1cc(Cl)ccc1O | 5 | 0 | 0 | 67*
Cc1nc(CN2CCN(C(=O)CCl)CC2)cs1 | 4 | 4 | 0 | 48*
COc1cccnc1-c1ncn(-c2ccc(Nc3nccc(-c4cc(F)cc(N5CCOCC5)c4)n3)cc2)n1 | 1 | -2 | 0 | 83*
Cc1cc(Nc2ccc(N3CCOCC3)cc2)nc(Nc2ccc3ncccc3c2)n1 | 1 | -1 | 0 | 57*
CC1=NN(c2ccccc2)C(=O)/C1=C/c1ccc(N2CCCC2)o1 | 4 | 9 | 0 | 66*
CC1=C(C#N)C(=O)NC(=O)/C1=C\c1ccc(-c2ccc(C(=O)O)c(Cl)c2)o1 | 0 | 58* | 0 | 6
Cc1cccc(N(C)c2ccnc3c(-c4ccc(N)cc4)cnn23)c1 | 0 | 18 | 0 | 56*
